Legend:
Experiment in all cases: DAPPL (digital affinity profiling via proximity ligation, sequencing); 10 mM Tris-HCl pH 7.5, 50 mM NaCl, 1 mM DTT, 4% glycerol, room temperature, 30 min; GST-TFs on glutathione beads, 16-mer random dsDNA library, 0.1% formaldehyde crosslink after washing; high values mean tight binding
FLI1 = molecular target: T1, FLI1 (Homo sapiens, UniProt Q01543 1-452); conditions: protein: recombinant; tags: N-terminal GST; dsDNA, one strand shown
T1 sequence: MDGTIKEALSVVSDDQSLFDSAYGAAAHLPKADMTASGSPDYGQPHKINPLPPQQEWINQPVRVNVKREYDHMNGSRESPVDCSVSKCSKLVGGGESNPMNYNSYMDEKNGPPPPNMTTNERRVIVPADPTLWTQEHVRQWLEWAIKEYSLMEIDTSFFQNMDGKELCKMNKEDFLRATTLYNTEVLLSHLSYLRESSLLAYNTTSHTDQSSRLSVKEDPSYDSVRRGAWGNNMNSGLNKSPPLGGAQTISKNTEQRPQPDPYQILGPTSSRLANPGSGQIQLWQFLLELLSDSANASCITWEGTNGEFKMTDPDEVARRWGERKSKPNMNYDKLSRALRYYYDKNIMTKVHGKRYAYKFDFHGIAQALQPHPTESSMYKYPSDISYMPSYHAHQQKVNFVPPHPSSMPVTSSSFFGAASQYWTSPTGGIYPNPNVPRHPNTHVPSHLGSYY
Method in brief: (§1)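 Human transcription factors carrying a GST fusion were produced in yeast, bound to glutathione beads, tagged with DNA barcodes and pooled together with a tag-only sample. Each pool was held with 200 nmole of a random double-stranded 16-mer DNA library in Tris/NaCl/DTT/glycerol buffer for 30 min at room temperature, then washed, crosslinked in 0.1% formaldehyde, proximity-ligated with BsaI/T4 ligase (1 h, 37 °C), PCR-amplified and sequenced on an Illumina NextSeq500. Binding signal is the read frequency of each hexamer for a given factor divided by its frequency in the tag-only sample.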

ELK1 = molecular target: T2, ELK1 (Homo sapiens, UniProt P19419 1-428); conditions: protein: recombinant; tags: N-terminal GST; dsDNA, one strand shown
T2 sequence: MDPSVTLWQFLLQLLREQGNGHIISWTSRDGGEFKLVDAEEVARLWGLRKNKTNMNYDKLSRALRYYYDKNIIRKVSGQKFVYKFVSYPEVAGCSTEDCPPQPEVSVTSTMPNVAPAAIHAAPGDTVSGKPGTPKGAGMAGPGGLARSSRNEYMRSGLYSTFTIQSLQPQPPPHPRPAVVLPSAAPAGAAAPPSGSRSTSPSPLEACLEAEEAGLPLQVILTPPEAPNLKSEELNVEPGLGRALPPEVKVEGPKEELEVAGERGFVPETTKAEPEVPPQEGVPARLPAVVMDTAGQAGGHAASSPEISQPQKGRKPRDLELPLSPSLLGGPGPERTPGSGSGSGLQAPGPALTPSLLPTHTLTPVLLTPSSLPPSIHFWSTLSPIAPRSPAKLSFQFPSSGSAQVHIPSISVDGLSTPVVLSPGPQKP
Method in brief: as §1

GABPA = molecular target: T3, GABPA (Homo sapiens, UniProt Q06546 1-454); conditions: protein: recombinant; tags: N-terminal GST; dsDNA, one strand shown
T3 sequence: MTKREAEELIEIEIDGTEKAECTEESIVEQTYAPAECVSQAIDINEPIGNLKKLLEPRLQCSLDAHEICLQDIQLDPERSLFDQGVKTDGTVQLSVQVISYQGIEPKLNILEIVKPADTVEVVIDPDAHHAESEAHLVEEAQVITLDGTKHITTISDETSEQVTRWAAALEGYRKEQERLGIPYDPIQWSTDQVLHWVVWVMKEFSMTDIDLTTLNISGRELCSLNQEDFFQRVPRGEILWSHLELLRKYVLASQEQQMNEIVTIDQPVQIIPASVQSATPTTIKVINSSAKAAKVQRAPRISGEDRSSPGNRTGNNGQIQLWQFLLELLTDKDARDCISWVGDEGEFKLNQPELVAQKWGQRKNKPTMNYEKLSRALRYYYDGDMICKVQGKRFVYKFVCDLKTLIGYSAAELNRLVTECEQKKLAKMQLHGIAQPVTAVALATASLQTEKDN
Method in brief: as §1

ERG = molecular target: T4, ERG (Homo sapiens, UniProt P11308 1-479); conditions: protein: recombinant; tags: N-terminal GST; dsDNA, one strand shown
T4 sequence: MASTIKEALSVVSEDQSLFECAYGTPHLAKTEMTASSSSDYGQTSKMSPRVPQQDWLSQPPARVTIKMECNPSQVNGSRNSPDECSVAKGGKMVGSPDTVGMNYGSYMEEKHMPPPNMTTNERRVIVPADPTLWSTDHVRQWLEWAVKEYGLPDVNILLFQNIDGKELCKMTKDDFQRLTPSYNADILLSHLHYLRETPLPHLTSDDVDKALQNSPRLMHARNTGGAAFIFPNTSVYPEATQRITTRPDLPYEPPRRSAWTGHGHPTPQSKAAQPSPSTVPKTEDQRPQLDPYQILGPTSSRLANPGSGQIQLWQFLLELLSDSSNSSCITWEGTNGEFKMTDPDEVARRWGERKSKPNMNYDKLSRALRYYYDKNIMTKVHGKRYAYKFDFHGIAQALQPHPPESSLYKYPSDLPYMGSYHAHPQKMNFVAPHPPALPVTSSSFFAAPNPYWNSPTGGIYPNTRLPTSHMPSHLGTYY
Method in brief: as §1

ELF1 = ELF1 (Homo sapiens, UniProt P32519 1-619); conditions: protein: recombinant; tags: N-terminal GST; dsDNA, one strand shown
Chain of ELF1 (P32519 whole entry): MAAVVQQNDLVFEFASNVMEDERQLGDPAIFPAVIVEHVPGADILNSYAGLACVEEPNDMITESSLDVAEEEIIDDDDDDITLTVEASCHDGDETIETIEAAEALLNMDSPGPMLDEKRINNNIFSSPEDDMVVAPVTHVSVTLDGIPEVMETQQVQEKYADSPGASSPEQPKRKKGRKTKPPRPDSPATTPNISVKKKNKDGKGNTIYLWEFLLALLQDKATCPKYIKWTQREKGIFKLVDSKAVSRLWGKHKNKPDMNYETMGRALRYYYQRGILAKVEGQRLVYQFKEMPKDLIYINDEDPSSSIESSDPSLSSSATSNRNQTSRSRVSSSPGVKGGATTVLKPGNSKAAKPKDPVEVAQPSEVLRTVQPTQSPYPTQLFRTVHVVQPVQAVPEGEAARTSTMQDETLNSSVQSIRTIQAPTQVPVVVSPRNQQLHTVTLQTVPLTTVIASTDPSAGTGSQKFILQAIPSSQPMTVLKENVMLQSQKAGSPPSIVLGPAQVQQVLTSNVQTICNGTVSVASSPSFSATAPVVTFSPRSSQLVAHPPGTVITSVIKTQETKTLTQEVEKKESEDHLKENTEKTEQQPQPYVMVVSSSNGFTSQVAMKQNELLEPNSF
Method in brief: as §1

EHF = molecular target: T5, EHF (Homo sapiens, UniProt Q9NZC4 1-300); conditions: protein: recombinant; tags: N-terminal GST; dsDNA, one strand shown
T5 sequence: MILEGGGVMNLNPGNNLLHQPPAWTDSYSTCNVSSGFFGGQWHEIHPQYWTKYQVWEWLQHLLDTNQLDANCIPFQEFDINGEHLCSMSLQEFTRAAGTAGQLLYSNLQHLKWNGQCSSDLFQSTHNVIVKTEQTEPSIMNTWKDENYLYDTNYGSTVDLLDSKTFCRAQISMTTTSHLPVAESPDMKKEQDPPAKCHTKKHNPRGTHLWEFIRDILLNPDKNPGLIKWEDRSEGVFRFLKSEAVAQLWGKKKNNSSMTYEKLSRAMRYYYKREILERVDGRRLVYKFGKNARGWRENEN
Method in brief: as §1

SPI1 = SPI1 (Homo sapiens, UniProt P17947 1-270); conditions: protein: recombinant; tags: N-terminal GST; dsDNA, one strand shown
Method in brief: as §1

SPIB = SPIB (Homo sapiens, UniProt Q01892 1-262); conditions: protein: recombinant; tags: N-terminal GST; dsDNA, one strand shown
Chain of SPIB (Q01892 whole entry): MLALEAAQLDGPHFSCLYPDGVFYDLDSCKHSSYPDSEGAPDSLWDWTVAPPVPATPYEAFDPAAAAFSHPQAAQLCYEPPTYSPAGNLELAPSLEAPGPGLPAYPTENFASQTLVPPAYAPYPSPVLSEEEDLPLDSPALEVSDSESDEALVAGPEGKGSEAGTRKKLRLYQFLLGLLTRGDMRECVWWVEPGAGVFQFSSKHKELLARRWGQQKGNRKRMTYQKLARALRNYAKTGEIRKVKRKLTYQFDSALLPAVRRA
Method in brief: as §1

ELK3 = molecular target: T6, ELK3 (Homo sapiens, UniProt P41970 1-407); conditions: protein: recombinant; tags: N-terminal GST; dsDNA, one strand shown
T6 sequence: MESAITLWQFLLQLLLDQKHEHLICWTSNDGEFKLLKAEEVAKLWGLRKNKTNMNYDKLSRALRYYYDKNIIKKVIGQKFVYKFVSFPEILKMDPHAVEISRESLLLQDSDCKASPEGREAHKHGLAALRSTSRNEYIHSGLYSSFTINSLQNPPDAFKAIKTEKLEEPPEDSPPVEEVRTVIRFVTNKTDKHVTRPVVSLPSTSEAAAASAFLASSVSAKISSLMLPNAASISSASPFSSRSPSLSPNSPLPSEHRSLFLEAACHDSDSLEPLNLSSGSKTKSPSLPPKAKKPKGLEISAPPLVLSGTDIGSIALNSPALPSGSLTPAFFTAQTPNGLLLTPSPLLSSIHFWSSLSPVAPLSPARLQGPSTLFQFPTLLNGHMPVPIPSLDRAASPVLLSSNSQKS
Method in brief: as §1

FEV = molecular target: T7, FEV (Homo sapiens, UniProt Q99581 1-238); conditions: protein: recombinant; tags: N-terminal GST; dsDNA, one strand shown
T7 sequence: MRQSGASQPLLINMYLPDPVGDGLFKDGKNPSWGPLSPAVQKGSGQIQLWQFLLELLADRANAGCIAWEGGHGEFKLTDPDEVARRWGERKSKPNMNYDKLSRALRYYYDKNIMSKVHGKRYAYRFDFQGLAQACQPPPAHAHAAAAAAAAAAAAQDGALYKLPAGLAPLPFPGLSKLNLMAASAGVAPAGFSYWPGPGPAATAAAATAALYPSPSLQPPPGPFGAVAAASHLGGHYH
Method in brief: as §1

ETV5 = ETV5 (Homo sapiens, UniProt P41161 1-510); conditions: protein: recombinant; tags: N-terminal GST; dsDNA, one strand shown
Chain of ETV5 (P41161 whole entry): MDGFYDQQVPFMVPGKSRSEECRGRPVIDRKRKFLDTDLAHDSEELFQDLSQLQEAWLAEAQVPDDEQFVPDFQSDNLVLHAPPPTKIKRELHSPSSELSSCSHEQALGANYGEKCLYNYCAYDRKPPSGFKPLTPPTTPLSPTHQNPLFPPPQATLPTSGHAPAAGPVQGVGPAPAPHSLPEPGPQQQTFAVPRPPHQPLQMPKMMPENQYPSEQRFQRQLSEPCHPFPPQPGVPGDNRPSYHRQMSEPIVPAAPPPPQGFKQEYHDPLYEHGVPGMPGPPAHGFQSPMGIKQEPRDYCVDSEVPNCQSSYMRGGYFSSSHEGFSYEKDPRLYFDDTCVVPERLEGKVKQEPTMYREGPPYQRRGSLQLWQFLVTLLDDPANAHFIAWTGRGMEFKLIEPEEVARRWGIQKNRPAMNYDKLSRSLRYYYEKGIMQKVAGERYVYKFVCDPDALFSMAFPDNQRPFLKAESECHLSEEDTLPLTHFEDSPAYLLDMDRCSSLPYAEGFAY
Method in brief: as §1

HSF1 = HSF1 (Homo sapiens, UniProt Q00613 1-529); conditions: protein: recombinant; tags: N-terminal GST; chain copies: 3; dsDNA, one strand shown
Chain of HSF1 (Q00613 whole entry): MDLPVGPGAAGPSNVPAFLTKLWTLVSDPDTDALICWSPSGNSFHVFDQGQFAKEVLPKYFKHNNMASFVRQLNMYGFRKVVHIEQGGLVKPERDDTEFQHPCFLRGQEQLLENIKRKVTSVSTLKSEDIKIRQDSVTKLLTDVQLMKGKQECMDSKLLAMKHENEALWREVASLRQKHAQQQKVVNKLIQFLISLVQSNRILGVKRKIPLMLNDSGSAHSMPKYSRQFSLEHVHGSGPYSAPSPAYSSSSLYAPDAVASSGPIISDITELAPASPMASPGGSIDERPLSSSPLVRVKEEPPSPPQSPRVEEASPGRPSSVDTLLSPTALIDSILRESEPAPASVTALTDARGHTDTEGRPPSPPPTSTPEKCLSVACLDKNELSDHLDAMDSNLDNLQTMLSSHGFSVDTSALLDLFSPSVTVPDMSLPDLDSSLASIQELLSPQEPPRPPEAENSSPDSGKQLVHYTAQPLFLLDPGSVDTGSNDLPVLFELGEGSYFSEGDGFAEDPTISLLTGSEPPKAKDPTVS
Method in brief: as §1

SPIC = molecular target: T8, SPIC (Homo sapiens, UniProt Q8N5J4 1-248); conditions: protein: recombinant; tags: N-terminal GST; dsDNA, one strand shown
T8 sequence: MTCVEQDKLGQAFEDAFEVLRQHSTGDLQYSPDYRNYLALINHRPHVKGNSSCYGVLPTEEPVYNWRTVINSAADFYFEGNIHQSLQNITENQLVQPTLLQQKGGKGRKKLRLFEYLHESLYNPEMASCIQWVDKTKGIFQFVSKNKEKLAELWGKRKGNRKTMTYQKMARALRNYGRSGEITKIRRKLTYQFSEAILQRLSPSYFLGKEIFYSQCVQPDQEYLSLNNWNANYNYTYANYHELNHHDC
Method in brief: as §1

ELF4 = ELF4 (Homo sapiens, UniProt Q99607 1-663); conditions: protein: recombinant; tags: N-terminal GST; dsDNA, one strand shown
Chain of ELF4 (Q99607 whole entry): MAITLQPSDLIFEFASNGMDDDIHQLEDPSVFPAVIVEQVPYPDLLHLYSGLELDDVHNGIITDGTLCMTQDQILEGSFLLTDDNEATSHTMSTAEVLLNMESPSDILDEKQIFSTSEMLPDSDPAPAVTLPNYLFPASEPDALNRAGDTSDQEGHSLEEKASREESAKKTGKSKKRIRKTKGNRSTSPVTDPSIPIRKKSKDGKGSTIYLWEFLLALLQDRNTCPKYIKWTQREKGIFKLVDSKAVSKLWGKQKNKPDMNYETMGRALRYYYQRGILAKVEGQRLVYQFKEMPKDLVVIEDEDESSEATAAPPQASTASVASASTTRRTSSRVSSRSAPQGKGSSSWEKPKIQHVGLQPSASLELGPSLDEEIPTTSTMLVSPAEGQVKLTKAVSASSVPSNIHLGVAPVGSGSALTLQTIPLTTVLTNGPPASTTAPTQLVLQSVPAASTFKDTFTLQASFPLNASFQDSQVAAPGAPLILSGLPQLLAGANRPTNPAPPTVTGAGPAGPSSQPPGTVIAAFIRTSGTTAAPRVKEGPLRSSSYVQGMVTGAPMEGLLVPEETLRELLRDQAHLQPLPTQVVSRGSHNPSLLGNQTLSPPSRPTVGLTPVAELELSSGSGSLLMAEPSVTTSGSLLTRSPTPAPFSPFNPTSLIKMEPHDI
Method in brief: as §1

ELK4 = molecular target: T9, ELK4 (Homo sapiens, UniProt P28324-2 1-405); conditions: protein: recombinant; tags: N-terminal GST; dsDNA, one strand shown
T9 sequence: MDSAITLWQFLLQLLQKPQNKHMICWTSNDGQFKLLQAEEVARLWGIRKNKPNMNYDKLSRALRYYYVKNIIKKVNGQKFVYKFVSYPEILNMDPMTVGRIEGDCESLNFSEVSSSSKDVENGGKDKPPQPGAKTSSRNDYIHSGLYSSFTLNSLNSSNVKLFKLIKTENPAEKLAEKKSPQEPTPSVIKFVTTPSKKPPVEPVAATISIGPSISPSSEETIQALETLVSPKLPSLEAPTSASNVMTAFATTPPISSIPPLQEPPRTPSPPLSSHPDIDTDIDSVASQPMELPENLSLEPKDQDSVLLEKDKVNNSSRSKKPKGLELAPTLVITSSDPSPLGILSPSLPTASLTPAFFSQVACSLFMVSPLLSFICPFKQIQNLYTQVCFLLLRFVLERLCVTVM
Method in brief: as §1

ETV2 = molecular target: T10, ETV2 (Homo sapiens, UniProt O00321 1-342); conditions: protein: recombinant; tags: N-terminal GST; dsDNA, one strand shown
T10 sequence: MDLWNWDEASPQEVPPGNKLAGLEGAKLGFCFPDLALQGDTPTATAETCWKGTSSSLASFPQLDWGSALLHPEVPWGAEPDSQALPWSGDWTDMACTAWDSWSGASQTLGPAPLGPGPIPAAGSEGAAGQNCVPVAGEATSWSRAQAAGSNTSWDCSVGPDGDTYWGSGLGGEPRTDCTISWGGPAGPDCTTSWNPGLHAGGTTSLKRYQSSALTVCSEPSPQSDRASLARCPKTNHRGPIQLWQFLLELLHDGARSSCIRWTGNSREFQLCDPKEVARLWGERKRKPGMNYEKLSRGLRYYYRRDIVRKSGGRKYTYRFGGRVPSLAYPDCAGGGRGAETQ
Method in brief: as §1

ELF3 = molecular target: T11, ELF3 (Homo sapiens, UniProt P78545 1-371); conditions: protein: recombinant; tags: N-terminal GST; dsDNA, one strand shown
T11 sequence: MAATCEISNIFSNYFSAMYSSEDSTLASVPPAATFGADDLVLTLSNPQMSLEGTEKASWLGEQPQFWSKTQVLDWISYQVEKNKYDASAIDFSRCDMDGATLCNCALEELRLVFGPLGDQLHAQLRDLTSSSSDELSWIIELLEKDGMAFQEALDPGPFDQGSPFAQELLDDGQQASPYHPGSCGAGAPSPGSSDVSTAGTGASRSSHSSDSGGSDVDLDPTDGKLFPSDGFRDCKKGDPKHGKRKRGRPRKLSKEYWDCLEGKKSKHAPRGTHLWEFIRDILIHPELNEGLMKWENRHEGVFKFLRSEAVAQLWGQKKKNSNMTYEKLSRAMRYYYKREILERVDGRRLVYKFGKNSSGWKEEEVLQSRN
Method in brief: as §1

CRX = CRX (Homo sapiens, UniProt O43186 1-299); conditions: protein: recombinant; tags: N-terminal GST; dsDNA, one strand shown
Chain of CRX (O43186 whole entry): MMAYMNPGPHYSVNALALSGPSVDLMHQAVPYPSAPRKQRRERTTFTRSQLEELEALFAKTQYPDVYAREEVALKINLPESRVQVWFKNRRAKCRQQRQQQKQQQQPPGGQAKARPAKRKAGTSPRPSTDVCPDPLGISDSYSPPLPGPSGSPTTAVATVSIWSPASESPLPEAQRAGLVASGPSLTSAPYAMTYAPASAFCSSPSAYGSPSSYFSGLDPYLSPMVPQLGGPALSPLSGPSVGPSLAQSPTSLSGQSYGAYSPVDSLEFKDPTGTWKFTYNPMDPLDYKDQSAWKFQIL
Method in brief: as §1

ETV1 = ETV1 (Homo sapiens, UniProt P50549 1-477); conditions: protein: recombinant; tags: N-terminal GST; dsDNA, one strand shown
Chain of ETV1 (P50549 whole entry): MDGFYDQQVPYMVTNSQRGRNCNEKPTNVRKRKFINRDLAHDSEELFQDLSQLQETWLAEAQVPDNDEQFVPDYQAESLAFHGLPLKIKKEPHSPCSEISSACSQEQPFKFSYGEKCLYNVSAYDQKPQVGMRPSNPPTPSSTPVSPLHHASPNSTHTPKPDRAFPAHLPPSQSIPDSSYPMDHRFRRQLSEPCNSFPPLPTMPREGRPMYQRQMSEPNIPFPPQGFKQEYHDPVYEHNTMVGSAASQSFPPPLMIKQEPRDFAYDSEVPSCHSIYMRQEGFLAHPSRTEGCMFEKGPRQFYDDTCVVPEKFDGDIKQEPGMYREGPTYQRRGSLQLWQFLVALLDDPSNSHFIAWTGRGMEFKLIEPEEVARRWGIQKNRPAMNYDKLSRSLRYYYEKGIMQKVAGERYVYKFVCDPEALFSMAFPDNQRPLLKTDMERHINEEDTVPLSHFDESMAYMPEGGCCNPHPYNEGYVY
Method in brief: as §1

TGACTT
binding signal (FLI1): 1.38 fold enrichment (6-mer frequency, TF over GST control) | binding signal (ELK1): 1.5 fold enrichment (6-mer frequency, TF over GST control) | binding signal (GABPA): 1.38 fold enrichment (6-mer frequency, TF over GST control) | binding signal (ERG): 1.53 fold enrichment (6-mer frequency, TF over GST control) | binding signal (ELF1): 1.44 fold enrichment (6-mer frequency, TF over GST control) | binding signal (EHF): 1.43 fold enrichment (6-mer frequency, TF over GST control) | binding signal (SPI1): 1.68 fold enrichment (6-mer frequency, TF over GST control) | binding signal (SPIB): 1.52 fold enrichment (6-mer frequency, TF over GST control) | binding signal (ELK3): 1.27 fold enrichment (6-mer frequency, TF over GST control) | binding signal (FEV): 1.59 fold enrichment (6-mer frequency, TF over GST control) | binding signal (ETV5): 1.52 fold enrichment (6-mer frequency, TF over GST control) | binding signal (HSF1): 1.15 fold enrichment (6-mer frequency, TF over GST control) | binding signal (SPIC): 1.37 fold enrichment (6-mer frequency, TF over GST control) | binding signal (ELF4): 1.45 fold enrichment (6-mer frequency, TF over GST control) | binding signal (ELK4): 1.4 fold enrichment (6-mer frequency, TF over GST control) | binding signal (ETV2): 1.44 fold enrichment (6-mer frequency, TF over GST control) | binding signal (ELF3): 1.55 fold enrichment (6-mer frequency, TF over GST control) | binding signal (CRX): 1.29 fold enrichment (6-mer frequency, TF over GST control) | binding signal (ETV1): 1.47 fold enrichment (6-mer frequency, TF over GST control)

From article PMC7862700, “An all-to-all approach to the identification of sequence-specific readers for epigenetic DNA modifications on cytosine”
